# Source: PubChem BioAssay AID2284348 (EPA ToxCast)
# Inconclusive results are not listed. Activity calls are given as the source filed them. How the source made its calls: active means hit-call score of the fitted dose curve at least 0.9, where 1 is the maximum; inconclusive means response in the unintended direction; inactive means score below 0.9.
# Test system: Japanese medaka Peroxisome Proliferator-activated Receptor alpha (PPARa), gene 100304458
# Test: ATG_jmPPARa_EcoTox2: Attagene TRANS-FACTORIAL EcoTox-2 HepG2 Assay for Japanese medaka Peroxisome Proliferator-activated Receptor alpha (PPARa)
# Method: ATG_EcoTox2 is a cell-based, multiplexed assay created by modifying the existing Attagene TRANS-FACTORIAL system to include a panel of nuclear receptors from some or all the following species: human (Homo sapiens), african clawed frog (Xenopus laevis), rainbow trout (Oncorhynchus mykiss), japanese medaka (Oryzias latipes), and zebrafish (Danio rerio). The ECOTOX2-FACTORIAL format uses HepG2, a human liver cell line, with measurements taken at 24 hours after chemical dosing in a 24-well plate. ATG_jmPPARa_EcoTox2 is one of 29 assay components calculated in the ATG_EcoTox2 assay. It is designed to make measurements of mRNA induction, a form of inducible reporter, as detected with fluorescence intensity signals by Reverse transcription polymerase chain reaction (RT-PCR) and Capillary electrophoresis technology.The assay endpoint ATG_jmPPARa_EcoTox2 was analyzed in the positive analysis fitting direction relative to DMSO as the negative control and baseline of activity. Using a type of inducible reporter, measures of mRNA for gain-of-signal activity can be used to understand the reporter gene at the transcription factor-level as they relate to the gene PPARa. Furthermore, this assay endpoint can be referred to as a […], because this assay has produced multiple assay endpoints where this one serves a reporter gene function. To generalize the intended target to other relatable targets, this assay endpoint is annotated to the nuclear receptor intended target family, where the subfamily is non-steroidal.
# Human liver HepG2 cells are transiently transfected with multiple reporter transcription units (MRTUs) in 6-well plates using FuGene 6 reagent (Roche; 3 ml FuGene/1 mg DNA). The MRTU constructs are regulated by a cis-regulating element (promoter). Each RTU expresses a GAL4-UAS that regulates the transcription of a nearby target reporter gene sequence. A major difference between the CIS and TRANS system is that in CIS activities of endogenous TFs are measured, whereas the TRANS assay evaluates changes in activities of exogenous, chimeric NR-Gal4 proteins. […] At the end of 24 hour incubation, total RNA was isolated using TriZol reagent (Invitrogen). The isolated RNA is then reverse-transcribed using oligo(dT) primer and Mo-MLV reverse transcriptase (Invitrogen) with DNAse I (Ambion) treatment for 30 min. The one-tenth of the produced cDNA was amplified by PCR using Taq DNA polymerase (Invitrogen) and two reporter sequence-specific primers. […] The fragments were purified using Qiaquick PCR columns (Qiagen), analyzed on an ABI 3130xL genetic analyzer (Applied Biosystems) with peak positions identified by using a set of X-rhodamine (ROX)-labeled MapMarker1000 molecular weight standards (BioVentures). […]
Compound,outcome,AC50
O=S(=O)(O)C(F)(F)C(F)(F)C(F)(F)C(F)(F)C(F)(F)C(F)(F)F,inactive,–
O=C(O)C(F)(F)C(F)(F)C(F)(F)C(F)(F)C(F)(F)C(F)(F)C(F)(F)F,–,75 µM (active)
[Cl][Sn]([c]1ccccc1)([c]1ccccc1)[c]1ccccc1,–,0.473 µM (active)
CCCCOCN(C(=O)CCl)c1c(CC)cccc1CC,–,50 µM (active)
